Not all results are given here.
aSyn UTR act: Activators via SNCA 5'UTR binding, MLPCN. 300,000 compounds, 7.1% hits. activity score, % (tested at 7.5 µM), hits read low. alpha-synuclein 5'UTR reporter, activators screen; in the data active = activity score below about -60%
Starred values were filed as active, the others as inactive.

SMILES	aSyn UTR act
C=CCc1c(C)nc2c(-c3ccccc3)cnn2c1N1CCOCC1	-175.0*
CN(C)/C=C(\C#N)C(=O)N/N=C/c1ccc(Cl)cc1	-65.6*
CCOC(=O)C1=C(C)C/C(=N\NC(=O)c2ccccc2O)CC1	-79.0*
CCc1noc(C)c1C(=O)Nc1nc2ccc(F)cc2s1	-139.3*
Oc1ccc(Nc2nc(-c3ccc(O)cc3)cs2)cc1	-218.9*
Cc1cccc(NC(=O)/C=C/c2ccc([N+](=O)[O-])s2)c1	-223.6*
CCN1CCCC1CNC(=O)c1ccc2c(c1)NC(=O)/C(=C\c1ccc(C)cc1)S2 (stereo unspecified)	74.1
COCc1nc(-c2ccc(-c3ccc(OC)cc3)nc2OC)no1	-122.7*
CCN1/C(=C/c2ccc3cccc(C)c3[n+]2CC)Sc2ccccc21	-134.4*
O=C(NCCC1=CCCCC1)c1ccc([N+](=O)[O-])cc1	-146.7*
O=C(N/N=C/c1nn(-c2ccccc2)cc1-c1ccc(Cl)cc1)c1ccncc1	-63.7*
CC1Oc2ccccc2C=C1/C=N/NC(=O)c1ccccc1O (stereo unspecified)	-130.8*
O=C(NC1CCCCC1)Oc1cc2oc(=O)sc2cc1Br	53.6
CCOc1ccc(OCCN2C(=O)c3ccccc3C2=O)cc1	-94.5*
CC(=O)NCc1ccc(-c2csc(-c3cccs3)n2)cc1	-125.6*
COc1ccc(/C=N/Nc2ncnc3sc(C)c(C)c23)cc1	-114.1*
c1cncc(-c2noc(CC3CCCCC3)n2)c1	-87.3*
CC1CCN(CCc2nc3cc(NC(=O)Nc4ccccc4)ccc3n2C)CC1	-84.1*
O=C(Cc1nc(=O)c2ccccc2s1)Nc1ccccc1	-105.1*
O=C(CSc1n[nH]c(-c2ccccn2)n1)Nc1ccc(F)cc1	72.8
CC(/C=N/NC(=O)c1cccnc1)=C\c1ccccc1	-124.2*
Oc1c(Cl)cc(Cl)cc1C=Nc1cc(C(F)(F)F)ccc1N1CCc2ccccc2C1	-98.4*
O=C(Cc1ccccc1)NC(=S)Nc1ccc2oc(-c3ccccc3F)nc2c1	-187.2*
Cc1ccc(/C=N/Nc2ccc(Cl)c(C(=O)O)c2)s1	-153.3*
O=C(NC(=S)Nc1ccc(O)cc1)c1cncc(Br)c1	-71.2*
SMILES	aSyn UTR act
CCCC(=NCCc1c(C)[nH]c2ccccc12)C1=C(O)CC(c2ccccc2)CC1=O (stereo unspecified)	86.5
Cc1cc(NC2CCCC2)n2ncc(-c3ccccc3)c2n1	59.9
CCOc1ccc(/C=C2/SC(=O)NC2=S)cc1	-94.8*
CCOC(=O)c1ccc(NC(=S)Nc2ccc(C)cc2)cc1	-145.0*
Oc1c(N=NC(=S)Nc2ccccc2F)c2ccccc2n1Cc1ccccc1	71.7
CN(C)N=Nc1ccc(-c2cn(Cc3ccccc3)cn2)cc1	-74.2*
O=C(NCCSc1ccccc1)c1ccccc1Cl	-82.3*
COc1ccc(OC(=O)Nc2ccccc2)cc1	-92.2*
COc1ccc(OCc2cc(C(=O)NCCc3ccccc3)no2)c(Cl)c1	-95.3*
O=C(NCc1csc(-c2cccs2)n1)C1CCCCC1	-66.7*
Clc1ccc(-c2csc(-c3cccnc3)n2)s1	-70.5*
COc1ccc(NC(=O)c2cc3ccccc3o2)cn1	-215.8*
Cc1cc(NC(c2ccc(Cl)cc2)c2ccc3cccnc3c2O)no1 (stereo unspecified)	84.9
CCOC(=O)c1c(C)[nH]c(N=Nc2ccccc2C)c1C	-212.8*
COc1ccc(-c2csc(Nc3ccccc3)[n+]2Cc2ccccc2)cc1	-95.1*
O=C(Nc1ccc2c(c1)OCCO2)c1ccccc1	-98.0*
Cc1ccc(-c2nnc(CSc3nnc(C)s3)o2)cc1	-79.4*
COc1ccc(/C=N/Nc2snc(SC)c2C#N)cc1OC	-145.6*
COc1ccc(NC(=O)Nc2ccc(C(C)C)cc2)cc1	-75.0*
Cc1ccnc2nc(C(=O)Nc3cc(Cl)ccc3N3CCOCC3)nn12	-77.0*
Cc1ccc(C2CCN(C(=O)Nc3ccccc3)C2)cc1 (stereo unspecified)	-151.2*
Cc1cc(CN(C)C(=O)CCc2nnc(Cc3cccc(C(F)(F)F)c3)o2)on1	-79.0*
Brc1ccc(-c2cnc(-c3cccs3)o2)cc1	-170.9*
O=C(O)c1ccc(-c2nc(-c3ccc(Cl)c(Cl)c3)cs2)cc1	-100.2*
CCCOc1cccc(-c2cc(C(=O)NNC(=S)NCC)c3ccccc3n2)c1	-114.2*
SMILES	aSyn UTR act
O=C(N/N=C/c1cn(Cc2cccc(F)c2)c2ccccc12)c1cc(O)cc(O)c1	59.2
COc1cccc(OCc2cc(/C=N/NC(=O)c3ccn[nH]3)ccc2OC)c1	-70.8*
Cc1cc(C)cc(NC(=O)Nc2ccc(-n3ccc(C(F)(F)F)n3)cc2)c1	-77.0*
COc1ccc(NC(=O)C(=S)NC2CCCCC2)cc1	-125.0*
O=C(/C=C/c1ccco1)Nc1cccc(NC(=O)/C=C/c2ccco2)n1	-192.9*
Cc1cccc(/C(N)=N/OC(=O)c2cccs2)c1	-105.5*
CC(=O)c1ccc(NC(=O)c2cccc(NC(=O)c3ccccc3)c2)cc1	-115.6*
CC(=O)c1c(C)[nH]c(C(=O)N2CCN(c3cc(Cl)ccc3C)CC2)c1C	57.2
COc1ccc(NC(=O)c2ccc3ncsc3c2)cc1	-167.8*
CCN(CC(=O)Nc1ccc2c(c1)OCCO2)C(=O)/C=C/c1ccc(F)cc1	-70.2*
